The text below walks through data of ChEMBL document CHEMBL4513216, “Probing the Open Global Health Chemical Diversity Library for Multistage-Active Starting Points for Next-Generation Antimalarials” (ACS Infect Dis, 2020).

Each structure is given as a SMILES string. In all, about 69,000 compounds went through this assay and about 8,600 (12%) showed an effect of 50% or more. Only a selection was taken, and strong results are over-represented in it overall.

The assay concerns Plasmodium berghei. The assay can be described thus: Screen against P. berghei liver stage (PbLuc), transformed with Luciferase, at 10uM. Format: functional, HepG2. Particulars: tested at 10 uM.
`Cn1ncc2c(N3CCCC(C)(O)C3)nc(C(C)(C)C)nc21` (centres undefined): the INHIBITION is listed as 19.2%.
Under `CCOC(=O)NC1CCCN(c2cncc(Br)c2)C1` (centres undefined) stands 35.9%.
Under `CO[C@H]1CO[C@@]2(CCCN(C(=O)N(C)C)C2)C1` stands 35.8%.
For the compound `CCOCC(=O)N1CCC2(CC1)COCCN2CCN(C)C`, the INHIBITION is listed as -3.33%.
Take `CCc1cnc(CN2CCC(N(Cc3noc(CC)n3)C(C)=O)C2)o1` (centres undefined): the INHIBITION was found to be -15.5%.
`COc1c(CNCc2cccnc2N2CCN(C)CC2)c(C)nn1C`: the INHIBITION is listed as 51.3%.
Under `Cc1noc(C(C)N2CCN(Cc3cccc(C#N)c3)CC2)n1` (centres undefined) stands 21.5%; under `COCC(=O)N1CCN(CC2CC2)c2ncccc2C1`, -18.6%; under `Cc1nn(C)cc1S(=O)(=O)NCC(c1ccccc1)N1CCCCCC1` (centres undefined), 36.7%.
Under `CCN(C(=O)CN1CCn2c(nnc2C2CC2)C1)C1=CCCCC1` stands 51.2%; under `Cc1noc(C)c1CC(=O)NCC(CC(C)C)N1CCOCC1` (centres undefined), 62.8%; under `COc1ccc(CCC(=O)N2CCN(c3nc(C)ns3)CC2)cc1`, 6.7%.
With `Cc1occc1C(=O)N1CCC2(CC1)CC(OCc1ccccn1)CO2` (centres undefined) the figure was 31.1%; with `Fc1ccc(C2(NCc3ccccc3)CCOCC2)cc1`, 4.48%.
As for `Cc1ccc2nc(-c3nc4c([nH]3)CCCNC4=O)cn2c1`, the INHIBITION is given as -87.9%.
As to `Cn1cc(I)c(C(=O)NC2CCCC2)n1`, the INHIBITION was -13.2%.
Under `CN(C)CC1(O)CCN(C(=O)Cc2ccc3ccccc3c2)C1` (centres undefined) stands -37.7%; under `Cc1nc(N2CCCC2)nc2c1CCN(C(=O)N1CCCC1)CC2`, -23.3%; under `Cc1occc1C(=O)N1CCC2(CCN(Cc3ccccn3)C2=O)C1` (centres undefined), 65.7%.
With `Cc1n[nH]c(C)c1CC(=O)NCc1ccccc1Cl` the figure was 64.8%; with `O=C(c1ccc(O)nc1)N1CCc2ccc(O)cc2C1`, 11.7%.
Under `CC1CCN(C(=O)CN(Cc2ccco2)C2CC2)CC1` stands 37%; under `Cc1cnn(CCCNC(=O)NC(C)C(=O)Nc2ccccc2)c1` (centres undefined), 68.8%.
For `Cc1cnc(-c2nc(NC3CC3)ncc2-c2onc(C)c2C)cn1`, the INHIBITION amounted to 0.301%.
Turning to `COc1ccc2[nH]cc(C(=O)CNc3nccs3)c2c1`, the INHIBITION is recorded as 12.8%.
Under `O=S(=O)(c1ccccc1)N1CCC[C@]2(C[C@H](OCC3CC3)CO2)C1` stands 19.4%.
With `CCc1ccsc1C(=O)N1CCCN(Cc2nccn2CC)CC1` the figure was 30.65%; with `CO[C@@H]1CCN(c2nnc(C)s2)C[C@@H]1Cc1ccccc1`, 37.8%; with `NCC(=O)N1CCCC1c1nccnc1Nc1ncccn1` (centres undefined), 59%.
With `Cc1cc(CN2CCC(CNC(=O)CN3CCCCCC3)C2)[nH]n1` (centres undefined) the figure was 10.7%; with `CCc1oc2ccc(NS(=O)(=O)CC)cc2c1C(=O)OC`, 1.41%; with `O=C(c1cnc2ccccn12)N1CCCC(c2ccn[nH]2)C1` (centres undefined), -0.71%.
As to `Cc1noc([C@@]23CCO[C@@H]2CCN(CC2CCOCC2)C3)n1`, the INHIBITION was 17.3%.
Regarding `CN(C)CCOC[C@H]1CC[C@H]2[C@H](CCN2C(=O)c2ccoc2)O1`, the INHIBITION is 34.6%.
Under `Cc1csc(Nc2cc(C3CN(c4ccncn4)C3)nc(C)n2)n1` stands 68.4%; under `Cc1nc(C)n(CC2CCCN2CC(=O)NCCc2ccsc2)n1` (centres undefined), 91.3%.
With `Cc1ncsc1C(=O)N1CC[C@@H]2[C@@H](CC1)OCCN2c1cccnc1`, the INHIBITION worked out at 65.1%.
With `N#Cc1cccnc1N1CCCN(C(=O)CCc2nccs2)CC1`, the INHIBITION is listed as -19.4%.
`CCC(CO)N(Cc1ccc(F)cc1)Cc1c(C)nn(C)c1Cl` (centres undefined): the INHIBITION is reported as -8.66%.
Under `Cc1cc(C)cc(CN2CCN(Cc3cc(C#N)n(C)c3)CC2=O)c1` stands 11.8%; under `Cc1noc(CN(C)CC2CCCN(CCc3ccc(Cl)cc3)C2)n1` (centres undefined), 58.5%; under `O=C(O)CCC(=O)Nc1nn(Cc2ccccc2Cl)cc1Cl`, 19.3%.
With `CCCn1nnnc1CN1Cc2ccccc2CC1c1nnc(C)o1` (centres undefined), the INHIBITION was -25.6%.
Under `CCCN1CCC(CNC(=O)N2CCCC2c2c(C)n[nH]c2C)CC1` (centres undefined) stands 24.3%; under `Cc1nn(C2CCCCC2)c2nc(C(C)(C)CN3CCOCC3)[nH]c12`, -16.9%; under `N[C@@H](Cc1c[nH]cn1)C(=O)N1CCC(Oc2ccc(Cl)cc2)CC1`, 43.9%.
Under `Cc1ccc(CN2CC3(CCN(S(=O)(=O)c4ccccc4)C3)C2)o1` stands 12.4%.
`COc1cc(NC(=O)N2CCCC2c2nncn2C)ccc1Br` (centres undefined): the INHIBITION turned out to be 55.6%.
For `CCN1CCCC12CCN(C(=O)c1nccn1C)CC2`, the INHIBITION was determined as -26.5%.
Under `COCCC1(CNC(=O)Nc2ccc(-n3nccn3)cc2)CCC1` stands -23.3%; under `Cc1ccc(OCCCSC2=NCCN2)cc1`, 39.1%; under `Cc1noc(C)c1CN1CCO[C@H]2CN(Cc3cccnc3)C[C@H]21`, 14.6%.
Turning to `COCc1nc(C2CC2)nn1-c1ccccc1Cl`, the INHIBITION is 37.2%.
For the compound `NC(=O)CSc1nnc2n1N=CN(c1ccccc1F)C2`, the INHIBITION is -14.9%.
Under `CCc1nc(C2CCCN2C(=O)CCc2cscn2)no1` (centres undefined) stands 18.2%; under `Cc1cc(C)n(CC2CCCCN2C(=O)c2ccc3c(c2)COC3)n1` (centres undefined), 56.4%.
Turning to `CCn1nc(C)c2c1cnn2CCNS(=O)(=O)c1ccccc1`, the INHIBITION turned out to be -22.2%.
Consider `COCC1CN(CC2CC2)Cc2nn(CC3CC3)cc21` (centres undefined), for which the INHIBITION came to 56.7%.
Under `CCOCCN1CCN(CC2(O)CCCCC2)CC1` stands 10.6%; under `CS(=O)(=O)c1ccc(OCCCN2CCc3cncnc3C2)cc1`, 31.2%.
With `O=C(c1ccc(Cl)s1)N1CCC2(CNS(=O)(=O)c3cnccc3O2)C1` (centres undefined) the figure was 21.7%; with `Cc1nc(C(=O)N2CC[C@@]3(C[C@H](NS(C)(=O)=O)CCO3)C2)cs1`, 11.3%.
`Cc1nc[nH]c1C(=O)N1CCCC2(CN(C)C(=O)O2)C1` (centres undefined): the INHIBITION was 3.69%.
As to `O=C(Nc1cnn(CCN2CCOCC2)c1)c1ccccc1Cl`, the INHIBITION is -13.4%.
Take `COc1ccccc1S(=O)(=O)N1CCN(C)[C@@H]2CS(=O)(=O)C[C@@H]21`: the INHIBITION was found to be 39.6%.
As to `CSc1ccc(C(C(=O)O)N2CCOCC2)cc1` (centres undefined), the INHIBITION stood at 41.2%.
As for `CC(C)n1cc(CN2CCCN(C(=O)CC3CCCO3)CC2)cn1` (centres undefined), the INHIBITION was -4.94%.
With `CN(C)C(=O)COCC1CN(Cc2ccoc2)Cc2nnn(C)c21` (centres undefined), the INHIBITION is listed as -3.24%.
As to `CC(=O)Nc1ccc(Cl)c(C(=O)N(C)C(C)c2nccs2)c1` (centres undefined), the INHIBITION was found to be 61%.
Under `O=C(Cn1cc(Cl)cn1)N1CCNC1=O` stands 45.9%; under `O=C1COC2(CCN(Cc3cccnc3)CC2)CN1c1ccccc1`, 48.4%.
With `c1ccc(-c2nc(CN3CCOC(Cn4cccn4)C3)co2)cc1` (centres undefined) the figure was 22.3%.
With `COc1c(C2CCCN2C(=O)c2cccnc2N(C)C)c(C)nn1C` (centres undefined) the figure was 23.4%; with `O=C1CCCN1Cc1noc(-c2ccc(Cl)cc2)n1`, -66%; with `CCC(CC)NC(=O)c1ncn2c1CN(CC)S(=O)(=O)c1ccccc1-2`, 52%.
On to `COc1c(C(=O)NCC(C)Sc2ccccc2)c(C)nn1C` (centres undefined), for which the INHIBITION is recorded as 29.1%.
With `CS(=O)(=O)CCCSCc1ccc(Br)c(F)c1` the figure was -59.7%; with `Cc1ccoc1C(=O)NCCOc1ccc(C(F)(F)F)cn1`, 31.7%; with `CCC1(CO)CCCN(C(=O)c2cc(COc3cccc(F)c3)[nH]n2)C1` (centres undefined), 20.9%.
With `O=C(NCCn1nc2ccccn2c1=O)c1scnc1Cl` the figure was 17.02%; with `CC(=O)c1ccc(N2CCC3(CC2)CC(=O)N(C)C3)nc1`, 34.1%; with `O=C1N(CC2CCC2)CCCC12CCN(S(=O)(=O)c1cccnc1)C2` (centres undefined), -21.8%.
As to `Cc1nn(-c2ccccc2)cc1C(=O)N1CCCC1c1cnn(C)c1` (centres undefined), the INHIBITION is 43.3%.
Consider `Cc1nccn1CCN(C)C(=O)C1CCCN(C2CCOCC2)C1` (centres undefined), for which the INHIBITION is on record as 34.1%.
In the case of `Cc1cc(C)n(CC2CCCN2CC(=O)N(C)Cc2ccco2)n1` (centres undefined), the INHIBITION is 4.71%.
Under `COC1COC2(CCN(c3ccc(C#N)cc3)CC2)C1` (centres undefined) stands -36.5%; under `Cc1cc(CN2CCCn3nc(CCC(=O)O)cc3C2)ccc1F`, 60.2%.
As to `COC1CN(C(=O)CC2CCCC2)CCC(=O)N(C)c2ccccc21` (centres undefined), the INHIBITION is listed as 11.6%.
Under `N#CC1(C(=O)N2CCOC(c3ccc(Cl)cc3)C2)CCCC1` (centres undefined) stands 57.1%; under `Cc1ccc([C@]2(O)CC[C@H]3CN(Cc4cc(C)c(O)c(C)c4)C[C@H]32)nc1`, 45.5%.
Consider `O=C(C1CCOC1)N1CCC2(CC1)COCCN(Cc1ccncc1)C2` (centres undefined), for which the INHIBITION was 1.94%.
On to `CC(C)(C)C(=O)NCCn1ccc(-c2ccncc2)n1`, for which the INHIBITION was 11.9%.
Under `Cn1ncc2c(N[C@H]3CCCC[C@@H]3O)nc(C(C)(C)C)nc21` stands 50.1%; under `CC(C)(C)C(O)CN1CCN(C(=O)c2ccc3c(c2)COC3)CC1` (centres undefined), 31.8%; under `CNC(=O)COC1COC2(CCN(Cc3cccnc3OC)CC2)C1` (centres undefined), 40.5%.
Take `COc1ccc(N(C)C(=O)c2cccc(S(C)(=O)=O)c2)cn1`: the INHIBITION came out at 40.7%.
Under `CN(C)c1cc(CNC(=O)c2ccc(F)cc2)ccn1` stands -7.35%; under `O=C(c1cccs1)N1CCN(CC2CC2)c2ncccc2C1`, -22.5%; under `Cc1n[nH]cc1C(=O)N1CCCC1c1cc[nH]n1` (centres undefined), -26.2%.
As for `O=C(Nc1ccc(F)cc1)N1CCC2(CCC(=O)N(C3CC3)C2)CC1`, the INHIBITION was 31.6%.
Under `CCn1cnnc1C1CCN(C(=O)c2ccnc(N(C)C)c2)CC1` stands 31.6%.
Consider `Cc1cccc(CN2C(=O)CC[C@@H]3[C@H]2CCN3Cc2ccc(F)cc2)n1`, for which the INHIBITION stood at 69.5%.
Under `O=C(Nc1cc[nH]n1)c1ccc(COCC(F)(F)F)cc1` stands -17.8%; under `CC(C)c1noc(CCNC(=O)N2CCC(O)(C(F)(F)F)C2)n1` (centres undefined), 36.5%; under `COCC(=O)N1CCc2c(nnn2C)C1COCCN1CCCC1` (centres undefined), 29%.
With `CC(C)C(NC(=O)Cn1nc2c(cc1=O)CCCC2)C(=O)O` (centres undefined) the figure was -0.621%; with `Cc1noc(C(C)C)c1C(=O)NCCCN1CCCC1`, 66.2%.
Under `Cc1cnn(CC(=O)N2CCC3(CCC(=O)N(C4CCCC4)C3)CC2)c1` stands 39.1%; under `COc1ccc(CN(C)CC(O)COCc2ccccc2Cl)c(OC)c1` (centres undefined), 48.2%.
